Assay results taken from PubChem BioAssay AID743279 (National Center for Advancing Translational Sciences (NCATS), 2014).
Out of some 360,000 compounds screened, about 17,000 (4.7%) were called active. About 5% were inconclusive and are not listed. Cut-off read from the data, not from the text of the source: active = activity change below about -50%; inconclusive = mostly about -30% to -49%; inactive = weaker than that. What follows is part of a selection rich in actives, with near analogues and random picks from the rest.

Assay: qHTS for Inhibitors of Inflammasome Signaling: IL-1-beta AlphaLISA Primary Screen
Conditions: THP-1 LPS/ATP IL-1B secretion, 16 h; at 57.5 µM, stronger effect = lower value
Procedure, shortened: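 THP-1 cells pretreated 1 hr with compounds (up to 57.5 uM final), then stimulated with LPS (250 ng/mL final) plus ATP (1.25 mM final); secreted IL-1B measured by AlphaLISA after 16 hr, decreased signal indicating inhibition.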
% is set by controls: 0 for no effect and ±100 for the full control effect.

SMILES | activity change
O=C(/C=C/c1ccc(Cl)cc1Cl)NCc1ccco1 | -10.5% (inactive)
C(=N/Nc1cc(N2CCOCC2)nc(N2CCOCC2)n1)/c1ccccc1 | -78.9% (active)
CSc1ncnc2c1ncn2CC(=O)C1CCC2C3CCC4=CC(=O)CCC4(C)C3CCC12C (configuration not stated) | -64.8% (active)
CC(C)C[C@@H](COCc1ccc(Cl)cc1)N1CCN(C(=O)c2ccc(Cl)cc2Cl)CCC1=O | -52.8% (active)
CC(Oc1cccc(NC(=O)c2cccs2)c1)C(=O)c1ccccc1 (configuration not stated) | -60.1% (active)
COc1ccc(Cc2nnc(NC(=O)Cc3cccs3)s2)cc1 | 20.9% (inactive)
COC(=O)N(C)C[C@@H]1OCc2cnnn2CCCC(=O)N([C@@H](C)CO)C[C@@H]1C | 1.38% (inactive)
CC1CCc2[nH]c3ccc(C(=O)N(C)CC(=O)Nc4cccc(F)c4)cc3c2C1 (configuration not stated) | -74.7% (active)
CNc1ccc([N+](=O)[O-])cc1C(=O)O | 12.5% (inactive)
CCOC(=O)N1CCN(C(=O)CNC(=O)Cc2ccc(Cl)cc2)CC1 | -0.466% (inactive)
Cc1ccc(CNC(=O)CCNC(=O)Cn2ccc3ccccc3c2=O)cc1 | -21.6% (inactive)
ClC1(Cl)CC1CSc1ncn[nH]1 (configuration not stated) | -1.77% (inactive)
CCCCNC(=O)C[C@@H]1C[C@@]2(C(=O)OCC)CCC=C2N(Cc2cccc3ccccc23)C1=O | -0.516% (inactive)
CC1=CC(C)(C)Nc2ccc(OC(=O)C(Cc3ccccc3)N3C(=O)C4CCCCC4C3=O)cc21 (configuration not stated) | -94.7% (active)
CC(NC(=O)c1ccc(N2CCNCC2)c([N+](=O)[O-])c1)C12CC3CC(CC(C3)C1)C2 (configuration not stated) | -72.6% (active)
CCOc1cc(-c2cc(-c3ccc(OC)cc3)nc(N)c2C#N)ccc1O | -3.59% (inactive)
CCCCn1c(-c2cccc(C)c2)nc2cc3[nH]c(=O)c(C(C)C)nc3cc21 | -61% (active)
Clc1ccc2nc(-c3ccccc3)nc(C(Cl)Cl)c2c1 | 42.9% (inactive)
COC(=O)[C@@]1(Cc2ccc(OC)cc2)[C@H]2c3cc(C(=O)N4CCCC4)n(Cc4ccc(OC(F)(F)F)cc4)c3C[C@H]2CN1C(=O)c1ccccc1 | 0% (inactive)
Oc1c(CN2CCOCC2)ccc(CN2CCOCC2)c1O | 14.4% (inactive)
O=C(COC(=O)/C=C/c1ccc(Br)o1)Nc1cccc(S(=O)(=O)N2CCOCC2)c1 | 13.8% (inactive)

SMILES | activity change
Cc1ccccc1-n1c(SCC(=O)NCc2cccs2)nnc1-c1ccncc1 | -2.89% (inactive)
Cc1cccc(CS(=O)(=O)c2ncc(Cl)c(C(=O)Nc3ccc(F)cc3)n2)c1 | -93.5% (active)
COCCCNC(=O)c1cccc2c(-c3ccc(O)c(OC)c3)coc12 | 2.52% (inactive)
COc1ccccc1OCCC(=O)OCC(=O)NCc1ccccc1 | 18% (inactive)
Cc1ccc(CNC(=O)c2cccnc2Cl)cc1 | 55.4% (inactive)
C[C@H]1CN([C@@H](C)CO)C(=O)c2cc(Br)cnc2O[C@H]1CN(C)S(=O)(=O)c1cccs1 | -17.5% (inactive)
CSCCC(NC(=O)COc1ccccc1)C(=O)OCCOc1ccc(F)cc1 (configuration not stated) | 5.31% (inactive)
CCN(CC)CCN(C(=O)c1cccc([N+](=O)[O-])c1)c1nc2ccc(OC)cc2s1 | -20.4% (inactive)
O=C(c1ccc(CS(=O)(=O)c2ccccc2)o1)N1CCN(c2ccccc2)CC1 | 41.8% (inactive)
COC(=O)Cc1c(-c2[nH]c3ccccc3c2CC(=O)OC)[nH]c2ccccc12 | 0% (inactive)
O=[N+]([O-])c1ccc2c(c1)C(O)n1nc(-c3ccccc3)nc1S2 (configuration not stated) | -8.59% (inactive)
COC(=O)c1ccc2nc(-c3cccc(Br)c3)c(Cc3ccccc3C(F)(F)F)n2c1 | 0% (inactive)
Cc1cccc(N(C)C(=O)c2cc3c(=O)[nH]c4ccc(C)cc4c3s2)c1 | 3.44% (inactive)
Cc1ccc2nc(-c3cccnc3)c(NC3CCCC3)n2c1 | -1.15% (inactive)
CCN(CC)C(=O)C1=C(C)N(Cc2ccc(OC)cc2)C(=O)C(CC(=O)NCCCCc2ccccc2)C1 (configuration not stated) | -14.3% (inactive)
C1=C(CCNc2ncnc3c2cnn3-c2ccccc2)CCCC1 | -3.14% (inactive)
Cc1cc(C)c2nc(-c3cccnc3)cc(C(=O)Nc3ccc(S(=O)(=O)Nc4onc(C)c4C)cc3)c2c1 | 16.5% (inactive)
Cc1cccc(NC(=O)COC(=O)CCc2ccccc2)c1C | 5.72% (inactive)
CCC(C(=O)OCCN(CC)CC)c1ccccc1 (configuration not stated) | -16.3% (inactive)
O=C(CN1CCC(O)(c2ccccc2)CC1)Nc1ccc2c(c1)OCCO2 | -25.5% (inactive)
Cc1c(C(=O)N2CCCc3ccccc32)oc2ccccc12 | 3.03% (inactive)

SMILES | activity change
CCOC(=O)c1cc2ccccc2n1CC(=O)c1ccccc1 | 28.5% (inactive)
COc1ccc(Cl)cc1NC(=O)NCC1CCN(Cc2ccccc2F)CC1 | -22.8% (inactive)
Fc1cnc(N2CCOCC2)nc1NCc1ccccc1 | 38.4% (inactive)
O=c1oc2c(CN3CCCCC3)c(O)ccc2c2c1CCCCC2 | 11% (inactive)
N#Cc1c(-c2cccs2)nc(SCC(=O)c2ccc(Br)cc2)[nH]c1=O | 13.2% (inactive)
CCCCCCN1C[C@@H](O)[C@H](n2cc(COC(=O)c3ccccc3)nn2)C[C@@H]1c1ccc(Cl)cc1 | 6.67% (inactive)
O=C(CCCN1C(=O)CCC1=O)Nc1ccc(Cl)c(C(F)(F)F)c1 | 3.74% (inactive)
Cc1cc(Br)cn2c(Cc3ccccc3C(F)(F)F)c(-c3ccc(Cl)cc3)nc12 | 25.9% (inactive)
S=c1[nH]nc(-c2cccs2)n1/N=C/c1cccs1 | 2.13% (inactive)
Cc1ccc(CS(=O)(=O)c2ncc(Cl)c(C(=O)Nc3nnc(C)s3)n2)cc1 | -57.1% (active)
CN(CC(=O)NCc1ccncc1)S(=O)(=O)c1ccc(Br)cc1 | 11.2% (inactive)
CCOC(=O)CNc1nc(Cl)nc(Nc2ccc(OC)cc2OC)n1 | -6.02% (inactive)
COc1cc(NC(=O)NCC2CCN(Cc3ccc(C)cc3)CC2)cc(OC)c1OC | -6.99% (inactive)
Cc1nc(-c2ccc(F)cc2)c(CC(=O)Nc2cccc(S(=O)(=O)N3CCOCC3)c2)s1 | -11.9% (inactive)
COc1cc(/C=C/C2=CC(C)(C)NC(=S)N2)cc(OC)c1OC | -71.3% (active)
O=C1CCCN1CCCNC(=S)Nc1ccc(F)c(Cl)c1 | 4.41% (inactive)
CCOC1=C2CN(S(=O)(=O)c3ccc(C)cc3)[C@H](c3cccs3)C[C@H]2[C@H]2C(=O)N(c3ccccc3)C(=O)[C@H]2C1 | 91.6% (inactive)
COC(=O)Cn1cc(/C=C/[N+](=O)[O-])c2ccccc21 | -27.5% (inactive)
Cc1ccc(S(=O)(=O)N2C[C@H]3C(=O)C[C@@H](c4cccc5ccccc45)N(S(=O)(=O)c4ccc(C)cc4)[C@H]3C[C@H]2c2ccc(Cl)cc2)cc1 | 0.625% (inactive)
N#C/C(=C(/O)COC(=O)COc1ccc(Cl)cc1)c1nc2ccccc2[nH]1 | -99.4% (active)
Cc1ccc(-c2cc(C(=O)NC3CCN(Cc4ccccc4)CC3)c3ccccc3n2)cc1 | -4.22% (inactive)

SMILES | activity change
O=C(Nc1ccc2c(c1)OCCO2)C(C1CC1)N1CCC(Cc2ccccc2)CC1 (configuration not stated) | 11.6% (inactive)
CC(=O)OCc1cc(=O)n(C)c(=O)n1C | 18.2% (inactive)
COc1ccc(C(=O)O/N=C(\N)Cc2ccc(Cl)cc2Cl)cc1OC | -58.9% (active)
O=C(COc1ccc(Cl)cc1)N1CCN(c2cccc(C(F)(F)F)c2)CC1 | -4.57% (inactive)
Cc1cnc(NC(=O)C2CCCC2)s1 | -15.9% (inactive)
CSCCC(NS(=O)(=O)c1ccc(C)cc1)C(=O)NCCc1c[nH]c2ccccc12 (configuration not stated) | -1.87% (inactive)
CC(=O)Nc1cc(-c2cccc(CO)c2)cn2c(-c3cccc(C(F)(F)F)c3)cnc12 | -13.6% (inactive)
CC(CN1CCCCC1)c1ccccc1 (configuration not stated) | 11.2% (inactive)
COc1ccc(-c2nnc(SC(=O)N3c4ccccc4Sc4ccccc43)o2)cc1 | -101% (active)
COc1ccc(S(=O)(=O)N2CCc3ccccc32)cc1C(=O)Nc1cc(S(C)(=O)=O)ccc1Cl | 47.6% (inactive)
O=C(COc1ccccc1F)Nc1nc(-c2ccccn2)cs1 | 33.3% (inactive)
Cc1ccc(CCN2CC(C(=O)O)CC2=O)cc1 (configuration not stated) | -6.28% (inactive)
CC(C)(C)OC(=O)CNC(=O)c1[nH]cnc1C(=O)N[C@@H](Cc1ccccc1)C(=O)OCc1ccccc1 | 52.8% (inactive)
CCOC(=O)[C@]12CCCC=C1N(Cc1ccc3c(c1)OCO3)C(=O)[C@H](CC(=O)NCc1cccs1)C2 | 0% (inactive)
Brc1ccc2nc(N3CCCC3)sc2c1 | 32.8% (inactive)
CNc1ccc(SC#N)cc1 | -70.1% (active)
COc1ccc(C2NC(=O)c3ccccc3N2)cc1 (configuration not stated) | -24.2% (inactive)
O=C(CN1C(=O)NC2(CCOc3ccccc32)C1=O)NCc1ccc(F)cc1 (configuration not stated) | -15.8% (inactive)
CC(=O)Nc1ccc(SCC(=O)NC(=O)c2ccc(Cl)cc2)cc1 | -2.04% (inactive)
